High-throughput results as filed in PubChem BioAssay.
aSyn UTR act: Activators via SNCA 5'UTR binding, MLPCN | activity score, % (tested at 7.5 µM), hits read low | alpha-synuclein 5'UTR reporter, activators screen | 300,000 compounds, 7.1% hits; in the data active means activity score below about -60%
Starred values were filed as active, the others as inactive. Only a sample is shown.

SMILES | aSyn UTR act
CC(C)c1ccc(NC(=O)C2=NNC(=O)CC2)cc1 | -143.2*
Cc1ccc(NC(=O)c2ccc(OCC3CCCO3)cc2)cc1 (stereo not drawn) | -122.8*
Fc1ccc(F)c(NC(=S)NCCc2ccccc2)c1 | -93.1*
CSc1nc2sc(-c3ccccc3)cc2c(=O)n1N | -74.2*
CC(=O)N1c2ccc(S(=O)(=O)N3CCC(C(=O)NCc4ccccc4Cl)CC3)cc2CC1C (stereo not drawn) | -181.5*
CCCN(CCC)CCNC(=O)c1cc2c(=O)n(CC)c3ccccc3c2s1 | -173.7*
Cc1cccc(N2CCN(C(=O)c3ccc(CS(=O)(=O)c4ccccc4C)o3)CC2C)c1 (stereo not drawn) | 96.9
CCN(CC)c1ccc(/C=N/NC(=O)c2ccc3nc[nH]c3c2)c(O)c1 | 92.6
CC1CC(C)CN(S(=O)(=O)c2ccc(C(=O)Nc3nnc(-c4cccs4)o3)cc2)C1 (stereo not drawn) | 60.3
O/C(=C\c1nc2ccccc2[nH]1)c1cccs1 | -199.7*
Cc1ccc(CNC(=O)Nc2ccccc2)c(C)c1 | -153.4*
CC(C)(C)C1CCC(C(=O)Nc2nccs2)CC1 (stereo not drawn) | -101.5*
CCc1ccc(-c2nc(CSCC(=O)N3CCN(c4ccccn4)CC3)c(C)o2)cc1 | 81.6
CCCCCc1nnc(NC(=O)C2=COCCO2)s1 | -110.5*
O=C(Nc1ccc(CSc2ccccc2)cc1)c1ccco1 | -125.4*
O=C(/C=C/c1ccco1)Nc1ccc(N2CCCC2)cc1 | -207.0*
O=C(Nc1ccc(F)cc1)c1cc2ccccc2o1 | -153.3*
CCOc1ccc(/C=N/NC(=O)Cc2cccs2)cc1 | -84.6*
CC(C)CC(=O)NC(c1cccs1)c1ccc2cccnc2c1O (stereo not drawn) | 74.0
Cc1cc(C)nc(Nc2n[nH]c(-c3ccc(N)cc3)n2)n1 | -140.2*
O=C(NOCc1ccccc1)c1ccccc1 | -91.8*
COc1ccc(S(=O)(=O)N[C@@H](C)C(=O)OCC(=O)Nc2cc3oc4ccccc4c3cc2OC)cc1 | -128.9*
O=[N+]([O-])c1cccc2ccc(/C=C/c3ccc(Cl)cc3)nc12 | -149.3*
N=C1C(c2nc3ccccc3s2)=C(O)CN1c1ccccc1 | -119.9*
O=C(OCCc1ccccc1)c1cc(O)c(O)c(O)c1 | -104.6*
SMILES | aSyn UTR act
Cc1cccc(NC(=O)c2ccc(C(=O)c3ccccc3)o2)c1 | -156.4*
COc1ccc(-c2noc(-c3ccoc3C)n2)cc1OC | -131.8*
c1ccc2sc(Nc3nc4cc5c(cc4s3)OCO5)nc2c1 | -264.1*
Cc1ccc(Nc2nnc(SCC(=O)Nc3cccnc3Cl)s2)cc1C | -108.9*
Cc1[nH]c2ccccc2c1C(=O)NS(=O)(=O)Nc1ccc(Cl)cc1 | -81.7*
CCOc1ccc(-c2csc3nc[nH]c(=O)c23)cc1 | -154.2*
CC(=O)c1ccc(NC(=O)c2cc(Cl)sc2Cl)cc1 | -155.8*
Cc1ccc(C(=O)C(C)OC(=O)c2ccccc2[N+](=O)[O-])cc1 (stereo not drawn) | -157.7*
COc1ccc(NC(=O)c2cc3ccccc3cc2O)cc1 | -118.6*
CCN1C(=O)/C(=C/N2CCc3ccccc3C2)SC1=S | -107.8*
CCN(CC)CCOC(=O)c1ccc(NC(=O)CCCN2C(=O)S/C(=C/c3ccc(OC)cc3)C2=S)cc1 | 96.5
N#Cc1ccc(-c2ccc(Cl)cc2)nc1SCC(=O)c1cccc(Cl)c1 | -81.5*
CC(/C=C/c1ccc2c(c1)OCO2)=N/NC(=O)CNc1ccc(C)cc1 | -61.8*
O=[N+]([O-])c1cccc(/C=C/c2ccncc2)c1 | -65.5*
Cc1ccc(SCC(=O)N2CCc3ccccc32)cc1 | -171.4*
Fc1ccc(-n2nnc(-c3ncc[nH]3)n2)cc1 | -126.3*
Cc1ccc(C2=[N+]([O-])C3(CCCCC3=O)N(O)C2(C)C)cc1 (stereo not drawn) | 49.4
Cc1[nH]n(-c2ccccc2)c(=O)c1C=NCc1ccco1 | -114.4*
COc1ccc(-c2cc(C(=O)N3CCN(c4ccccn4)CC3)c3ccccc3n2)cc1 | -139.9*
N/C(=N\OC(=O)c1ccc2ccccc2c1)c1ccccc1Cl | -140.3*
CCCc1cc(C(=O)Nc2cc(Cl)ccc2O)no1 | -162.3*
CC(=O)N(C)c1ccc(NC(=O)Nc2ccccc2C)cc1 | -106.8*
COCC1CCN(C(=O)c2cc(COc3ccc(OC)c4ccccc34)on2)C1 (stereo not drawn) | -183.7*
O=Cc1cc2ccccc2nc1SCc1ccc(Cl)cc1 | 95.2
COc1ccc2nc(SCc3cccc(C)c3)nc(C)c2c1 | -106.5*
SMILES | aSyn UTR act
CC(C)(C)c1ccc(-c2noc(CCC(=O)Nc3cccnc3)n2)cc1 | 76.9
Cc1cccc(NC(=S)NC(=O)c2cccs2)n1 | -139.6*
O=C(Nc1nnc(CC2=CCCCC2)s1)c1cccs1 | -92.7*
COc1ccc(CNC(=O)CSc2ccsc2[N+](=O)[O-])cc1 | -117.3*
C/C(=N\NC(=O)COc1ccc(C(C)(C)C)cc1)c1ccc(-n2ccnc2)cc1 | -132.7*
O=C(Nc1nc2c(Cl)ccc(Cl)c2s1)c1ccco1 | -183.8*
O=C1c2ccccc2C(=O)C1c1nccc2ccccc12 | 98.9
Clc1ccc(-c2ccc(/C=N/Nc3nncc(-c4ccccc4)n3)o2)cc1 | -75.3*
c1ccc(-c2cc3c(ccc4nonc43)nn2)cc1 | -96.4*
C[C@@H]1CN(C(=O)c2cc(COc3cccc(C(F)(F)F)c3)on2)C[C@H](C)O1 | -138.0*
